The source of these data is PubChem BioAssay (Tox21).

A short description of assay [1]: qHTS assay to identify small molecule agonists of the peroxisome proliferator-activated receptor delta (PPARd) signaling pathway - cell viability counter screen (AID 743211). Also: nearly all actives have a fitted effect of over 55% in size. Also: potency is read from the fitted curve at half-maximal effect. An outline of the steps:
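Viability of GeneBLAzer PPARd UAS-bla HEK293H cells was assessed after 17 h compound incubation at 37C, using CellTiter-Glo reagent added after the reporter read and luminescence recorded 30 min later.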

A short description of assay [2]: qHTS assay to identify small molecule antagonists of the peroxisome proliferator-activated receptor delta (PPARd) signaling pathway - cell viability counter screen (AID 743213). Also: nearly all actives have a fitted effect of over 50% in size. Also: potency is read from the fitted curve at half-maximal effect. In outline:
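Luminescence from CellTiter-Glo, added after the bla read and incubated 30 min at room temperature, gives viability of HEK293H PPARd-bla cells exposed to compounds for 17 h at 37 C with 300 nM L165041.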
On the technique in general: In qHTS, concentration-response curves come from the screen itself.

The nature of assay [3]: qHTS assay to identify small molecule antagonists of the farnesoid-X-receptor (FXR) signaling pathway - cell viability counter screen (AID 743221; active = well fitted cell-killing curve with a large enough effect in the repeat runs, not every such curve was filed as active; also: nearly all actives have a fitted effect of over 50% in size; also: potency is read from the fitted curve at half-maximal effect). An outline of the steps: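 Quantitative HTS of the Tox21 10K library run in parallel with the beta-lactamase reporter read. HEK 293T cells carrying a UAS-driven bla reporter got compound and 50 uM CDCA (final) for 16 h; ATP-based luminescence followed.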

The target of assay [4] is Vitamin D3 receptor (Homo sapiens) (UniProt P11473). As to the kind of experiment: qHTS assay to identify small molecule agonists of the vitamin D receptor (VDR) signaling pathway (AID 743222; calls by dose curve). An outline of the steps:
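Tox21 cell reporter format: VDR-bla line, 16 h compound exposure in 5% CO2 at 37C, then fluorescence intensity after 2 h with LiveBLAzer B/G FRET substrate.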

For assay [5] the target is unchanged. As to the kind of experiment: qHTS assay to identify small molecule antagonists of the vitamin D receptor (VDR) signaling pathway (AID 743223; active = well fitted inhibition curve with a large enough effect in the signal ratio in the repeat runs, not every such curve was filed as active; the % refers to the signal ratio). In outline: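 Fluorescence from LiveBLAzer B/G FRET substrate, read after 2 h at room temperature, reflects beta-lactamase reporter activity in VDR-bla cells treated 16 h at 37C with compounds and agonist 1alpha,25-dihydroxyvitamin D3 (3 nM final).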

Assay [6] in a line: qHTS assay to identify small molecule agonists of the vitamin D receptor (VDR) signaling pathway - cell viability counter screen (AID 743224). Also: nearly all actives have a fitted effect of over 50% in size. Also: potency is read from the fitted curve at half-maximal effect. In outline: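 CellTiter-Glo viability readout on VDR-bla cells, measured after 16 h of compound treatment at 37C in the same wells.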
Assay [7] in a line: qHTS assay to identify small molecule antagonists of the vitamin D receptor (VDR) signaling pathway - cell viability counter screen (AID 743225). Also: nearly all actives have a fitted effect of over 50% in size. Also: potency is read from the fitted curve at half-maximal effect. An outline of the steps:
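Cells (VDR-UAS-bla HEK 293T) are plated, rested 4 h at 37C, dosed with compound and 3 nM final 1-alpha,25-dihydroxy vitamin D3, and incubated 16 h. Viability is taken from CellTiter-Glo luminescence in the reporter wells.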

Assay [8] is described as follows: qHTS assay to identify small molecule agonists of the NFkB signaling pathway - cell viability counter screen (AID 1159515; calls by dose curve; also: nearly all actives have a fitted effect of over 55% in size; also: potency is read from the fitted curve at half-maximal effect). An outline of the steps: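 Tox21 library compounds were tested for cytotoxicity against NFkB-bla ME-180 cells during a 5 hr exposure at 37 C. CellTiter-Glo luminescence served as the viability read-out.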
Assay [9] is described as follows: qHTS assay to identify small molecule agonists of the endoplasmic reticulum stress response signaling pathway (AID 1159516; active = well fitted activation curve with a large enough effect in the signal ratio in the repeat runs, not every such curve was filed as active; the % refers to the signal ratio). In outline:
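Fluorescence at 460 and 530 nm (405 nm excitation) reports beta-lactamase from an ER stress response element in HeLa cells treated 5 hr at 37 C.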

A short description of assay [10]: qHTS assay to identify small molecule agonists of the endoplasmic reticulum stress response signaling pathway - cell viability counter screen (AID 1159517; calls by dose curve; also: nearly all actives have a fitted effect of over 50% in size; also: potency is read from the fitted curve at half-maximal effect). In outline: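 ESRE-bla HeLa cells (1,500/well) were plated overnight at 37 C and exposed to compounds for 5 hr. After the 2 hr beta-lactamase substrate read, CellTiter-Glo went into the same wells, and luminescence was read after 30 min at room temperature.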

Assay [11] in a line: qHTS assay to identify small molecule antagonists of the retinoid-related orphan receptor gamma (ROR-gamma) signaling pathway - cell viability counter screen (AID 1159520). Also: nearly all actives have a fitted effect of over 50% in size. Also: potency is read from the fitted curve at half-maximal effect. An outline of the steps: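 Cytotoxicity was read from cellular ATP (CellTiter-Glo luminescence) after 16 hr at 37 C with 1 uM doxycycline induction. The inducer was added 2 hr after compound transfer to Tet-on ROR gamma CHO cells.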

In assay [12] the target is Nuclear receptor ROR-gamma (Homo sapiens) (UniProt P51449). As to the kind of experiment: qHTS assay to identify small molecule antagonists of the retinoid-related orphan receptor gamma (ROR-gamma) signaling pathway (AID 1159521; also: nearly all actives have a fitted effect of over 50% in size; also: potency is read from the fitted curve at half-maximal effect). An outline of the steps: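 RORγ antagonism is scored from reduced reporter luminescence in Tet-on CHO cells. Induction used 1 uM final doxycycline hyclate for 16 h at 37 C, following a 2 h compound exposure.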

Assay [13] can be described thus: qHTS assay to identify small molecule agonists of the AP-1 signaling pathway - cell viability counter screen (AID 1159525; calls by dose curve; also: nearly all actives have a fitted effect of over 55% in size; also: potency is read from the fitted curve at half-maximal effect). An outline of the steps: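 Intracellular ATP by Cell Titer Glo luminescence (30 min, RT) in the same ME-180 AP-1-bla wells after the 5 h compound exposure at 37 °C. Normalised to tetra n-octyl ammonium bromide and DMSO controls.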
The nature of assay [14]: qHTS assay to identify small molecule agonists of the AP-1 signaling pathway (AID 1159526; calls by dose curve).
The target of assay [15] is Retinoic acid receptor RXR-alpha (Homo sapiens) (UniProt P19793). As to the kind of experiment: qHTS assay to identify small molecule agonists of the RXR signaling pathway (AID 1159527; calls by dose curve; also: nearly all actives have a fitted effect of over 35% in size). An outline of the steps: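 qHTS of the Tox21 10K library in GeneBLAzer RXR-alpha HEK 293T cells carrying a beta-lactamase reporter […]; 16 hr treatment, 9-cis retinoic acid as agonist control, FRET read-out.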

Assay [16] is described as follows: qHTS assay to identify small molecule agonists of the farnesoid-X-receptor (FXR) signaling pathway - cell viability counter screen (AID 743218). Also: nearly all actives have a fitted effect of over 45% in size. Also: potency is read from the fitted curve at half-maximal effect. An outline of the steps: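 Quantitative HTS counter screen measuring ATP-based viability via CellTiter-Glo luminescence in HEK 293T cells carrying a UAS-driven beta-lactamase reporter, after 16 h compound exposure at 37 C.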

Assay [17] concerns the target Peroxisome proliferator-activated receptor delta (Homo sapiens) (UniProt Q03181). As to the kind of experiment: qHTS assay to identify small molecule agonists of the peroxisome proliferator-activated receptor delta (PPARd) signaling pathway (AID 743212; calls by dose curve;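 also: HEK293H cells with PPARd UAS beta-lactamase reporter GeneBLAzer system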). An outline of the steps: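 Beta-lactamase reporter readout: a ratiometric FRET signal from the LiveBLAzer substrate after 2 h at room temperature. Compound exposure at 37 °C in PPARδ-bla HEK293H cells driven by an upstream activator sequence.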

The target is the same in assay [18]. As to the kind of experiment: qHTS assay to identify small molecule antagonists of the peroxisome proliferator-activated receptor delta (PPARd) signaling pathway (AID 743215; active = well fitted inhibition curve with a large enough effect in the signal ratio in the repeat runs, not every such curve was filed as active; the % refers to the signal ratio;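 also: cells stimulated with agonist L165041 at 300 nM final during compound exposure; series mostly up to about 62 µM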). In outline: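 Here, a reporter line (HEK293H, beta-lactamase under a UAS) measures PPARd signaling. Compounds are tested against agonist L165041 at 300 nM final concentration over 17 h at 37 C, with fluorescence read after substrate.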

Assay [19] deals with Bile acid receptor (Homo sapiens) (UniProt Q96RI1). Put plainly: qHTS assay to identify small molecule antagonists of the farnesoid-X-receptor (FXR) signaling pathway (AID 743217; active = well fitted inhibition curve with a large enough effect in the signal ratio in the repeat runs, not every such curve was filed as active; the % refers to the signal ratio). In outline: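 Test compounds are pin-transferred onto FXR-bla HEK 293T cells, then chenodeoxycholic acid is added at 50 uM final. After 16 h at 37 °C, LiveBLAzer B/G substrate is applied for 2 h at room temperature and fluorescence read.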

The target is the same in assay [20]. Put plainly: qHTS assay to identify small molecule agonists of the farnesoid-X-receptor (FXR) signaling pathway (AID 743220; active = well fitted activation curve with a large enough effect in the signal ratio in the repeat runs, not every such curve was filed as active; the % refers to the signal ratio). An outline of the steps:
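FXR-UAS-bla HEK 293T cells carrying a UAS-driven beta-lactamase reporter were plated for 5 h at 37C/5% CO2, then exposed to DMSO-dissolved Tox21 10K compounds for 16 h at 37C. A LiveBLAzer B/G FRET substrate was loaded for 2 h at room temperature before fluorescence reading.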

“And” between values parts separate entries of the source, which are not always exact repeats. Equal values may be shown once. Inconclusive results are not listed. A structure can be active in one record and inactive in another. The source made the active and inactive calls. Unless noted, calls follow the shape of the dose curve; as a rule, active = well fitted curve in the direction sought with a large enough effect in the repeat runs; inconclusive = weak or mixed curves; inactive = no such curve, though single readings can be large; an effect the other way counts as inactive or inconclusive.

Peroxisome proliferator-activated receptor delta (Homo sapiens), sequence (Q03181 whole entry, looked up): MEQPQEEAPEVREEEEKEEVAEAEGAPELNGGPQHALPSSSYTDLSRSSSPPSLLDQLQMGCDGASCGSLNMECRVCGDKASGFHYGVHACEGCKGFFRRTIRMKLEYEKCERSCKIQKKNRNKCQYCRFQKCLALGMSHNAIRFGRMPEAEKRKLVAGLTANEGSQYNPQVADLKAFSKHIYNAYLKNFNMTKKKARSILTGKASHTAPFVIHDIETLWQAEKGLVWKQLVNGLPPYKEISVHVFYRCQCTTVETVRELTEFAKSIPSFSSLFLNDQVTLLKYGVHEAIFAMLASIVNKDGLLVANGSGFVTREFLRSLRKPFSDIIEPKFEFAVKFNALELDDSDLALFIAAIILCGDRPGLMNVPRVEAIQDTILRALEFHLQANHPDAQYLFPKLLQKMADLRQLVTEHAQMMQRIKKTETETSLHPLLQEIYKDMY
Retinoic acid receptor RXR-alpha (Homo sapiens), sequence (P19793 whole entry, looked up): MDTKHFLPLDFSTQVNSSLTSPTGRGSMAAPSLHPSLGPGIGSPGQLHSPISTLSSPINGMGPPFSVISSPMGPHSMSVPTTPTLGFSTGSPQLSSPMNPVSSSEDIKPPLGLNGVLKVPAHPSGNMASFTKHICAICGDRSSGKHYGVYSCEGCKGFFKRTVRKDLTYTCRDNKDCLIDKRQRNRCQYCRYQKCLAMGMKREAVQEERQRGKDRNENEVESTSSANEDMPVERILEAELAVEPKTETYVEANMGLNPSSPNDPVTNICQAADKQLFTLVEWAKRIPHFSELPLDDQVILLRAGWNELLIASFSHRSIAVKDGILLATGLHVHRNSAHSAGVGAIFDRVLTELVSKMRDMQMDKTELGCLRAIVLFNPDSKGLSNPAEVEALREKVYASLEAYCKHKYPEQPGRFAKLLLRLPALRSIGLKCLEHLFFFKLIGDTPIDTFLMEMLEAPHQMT
Bile acid receptor (Homo sapiens), sequence (Q96RI1 whole entry, looked up): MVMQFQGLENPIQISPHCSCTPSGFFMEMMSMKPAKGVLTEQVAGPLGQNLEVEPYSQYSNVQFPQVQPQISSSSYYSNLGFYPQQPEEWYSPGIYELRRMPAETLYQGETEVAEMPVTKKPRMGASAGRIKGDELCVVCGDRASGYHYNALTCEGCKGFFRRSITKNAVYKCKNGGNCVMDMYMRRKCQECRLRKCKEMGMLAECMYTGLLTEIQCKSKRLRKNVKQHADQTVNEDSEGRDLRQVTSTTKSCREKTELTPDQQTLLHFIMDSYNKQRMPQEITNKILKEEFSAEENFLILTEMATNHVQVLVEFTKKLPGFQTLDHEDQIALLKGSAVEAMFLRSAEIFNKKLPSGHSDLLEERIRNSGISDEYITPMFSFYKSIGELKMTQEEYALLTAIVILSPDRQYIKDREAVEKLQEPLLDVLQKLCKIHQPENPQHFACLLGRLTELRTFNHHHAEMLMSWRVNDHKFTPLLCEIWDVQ
Vitamin D3 receptor (Homo sapiens), sequence (P11473 whole entry, looked up): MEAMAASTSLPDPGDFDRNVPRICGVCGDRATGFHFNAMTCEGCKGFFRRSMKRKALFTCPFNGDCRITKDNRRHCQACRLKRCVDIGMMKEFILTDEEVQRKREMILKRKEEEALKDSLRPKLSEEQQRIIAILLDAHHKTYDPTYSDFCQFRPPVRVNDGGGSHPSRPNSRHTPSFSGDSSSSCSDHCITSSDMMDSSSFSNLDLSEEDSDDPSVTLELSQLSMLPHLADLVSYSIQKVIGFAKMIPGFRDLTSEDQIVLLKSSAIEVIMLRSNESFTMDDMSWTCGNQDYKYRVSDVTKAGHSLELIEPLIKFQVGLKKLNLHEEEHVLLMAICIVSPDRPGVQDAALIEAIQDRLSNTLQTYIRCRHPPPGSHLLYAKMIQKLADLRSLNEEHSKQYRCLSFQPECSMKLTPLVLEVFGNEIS

As for `Nc1ccc2ccccc2c1`, the Potency result in [1], in assay [2], in assay [3], in [5], in [6] and in assay [7] was “inactive” throughout. Moreover, the Potency entry in [8], in assay [9], in [10], in assay [11], in [12] and in assay [13] was “inactive” throughout. For the same molecule, the Potency entry in [15] was “inactive”. For the same molecule, the molecule was called inactive in assay [4] and in assay [14].
Turning to `COP(=S)(OC)Oc1ccc(S(=O)(=O)N(C)C)cc1`, the Potency result in assay [1], in assay [2], in assay [16], in assay [3], in assay [5] and in assay [6] was “inactive” throughout. The Potency entry in [7], in [8], in assay [9], in assay [10], in assay [11] and in [12] was “inactive” each time. The Potency result in assay [13] and in [15] was “inactive” throughout. The result in assay [4] and in [14] was inactive.
Turning to `O=C1C(Cl)=C(Cl)C(=O)c2ccccc21`, the Potency in assay [1] was 19.6 µM (active) and 13.8 µM (active); in assay [2], 9.8 µM (active) and 6.17 µM (active); in assay [16] it was 49 µM (active); in [3], “inactive and 49 µM (active)”; in assay [6], 4.38 µM (active) and 9.77 µM (active); in [7], 6.94 µM (active) and 12.3 µM (active). Also, the Potency in [8] was 21.9 µM (active) and 12.3 µM (active); in [10], 19.6 µM (active) and 49 µM (active); in assay [11] it was 5.46 µM (active) and 5.45 µM (active); in [12] it was 4.87 µM (active) and 12.2 µM (active); in assay [13] it was 11 µM (active) and 19.5 µM (active). In addition, the Potency result in [17] is “inactive”.
Take `S=c1[nH]c2ccccc2[nH]1`: the Potency entry in assay [1], in assay [2], in assay [16], in assay [3], in [6] and in [7] was “inactive” in each case. In addition, the Potency result in assay [8], in [9], in assay [10], in [11], in assay [12] and in [13] was “inactive” in each case. Further, the Potency entry in assay [15] was “inactive”. Moreover, the result in assay [14] was inactive.
Regarding `ClC(Cl)(Cl)c1ccccc1`, the Potency entry in assay [1], in assay [17], in [2], in [18], in [19] and in [16] was “inactive” each time. Also, the Potency entry in [20], in assay [3], in assay [5], in assay [6], in assay [7] and in assay [9] was “inactive” throughout. In addition, the Potency entry in assay [10], in assay [11], in assay [12], in assay [13] and in assay [15] was “inactive” throughout. For the same molecule, the result in assay [4] and in assay [14] was inactive.
In the case of `CC(C)Nc1nc(Cl)nc(NC(C)C)n1`, the Potency entry in assay [1], in assay [17], in [2], in [18], in assay [16] and in assay [3] was “inactive” in each case. In addition, the Potency result in assay [5], in assay [6], in [7], in assay [8], in assay [9] and in assay [10] was “inactive” throughout. Besides, the Potency result in assay [11], in assay [13] and in [15] was “inactive” throughout. Further, the call in assay [4] and in [14] was inactive.
For the molecule `CCNc1nc(Cl)nc(NC(C)(C)C#N)n1`, the Potency entry in [1], in [17], in [2], in [18], in [3] and in assay [6] was “inactive” in each case. Also, the Potency result in [7], in assay [8], in assay [9], in assay [10], in assay [11] and in assay [12] was “inactive” throughout. Besides, the Potency result in assay [13] was “inactive”. Besides, the molecule was classed as inactive in [14].
